Measured values as given in PubChem BioAssay (Tox21).
Records with an inconclusive call do not appear. A call without a number means that no potency is given here. Activity calls are given as the source filed them. Calls come from the whole dose curve; as a rule, active = well fitted cell-killing curve with a large enough effect in the repeat runs; inconclusive = weak or mixed curves; inactive = flat fitted curve, though single readings scatter.

assay: qHTS RealTime-Glo MT Cell Viability Assay in HepG2 cells - 16 hour (AID 1224885); conditions: RealTime-Glo luminescence; series mostly up to 76.8 µM; note: nearly all actives have a fitted effect of over 50% in size
Excerpt: U.S. Tox21 Program National Center for Advancing Translational Sciences [NCATS] NIH Chemical Genomics Center [NCGC] U.S. Environmental Protection Agency [EPA] National Institutes of Environmental Health Sciences [NIEHS] National Toxicology Program [NTP] U.S. Food and Drug Administration [FDA] Tox21 Assay Overview: Measure of cell viability is critical in the cell-base assay. Analysis of cell viability is necessary for the characterization of cell responses to cytotoxic drugs and environmental stress. A RealTime-Glo MT Cell Viability Assay to monitor cell viability in real time of continues cell culture during 40 hours of compound treatment was used to screen Tox21 10K library compounds in HepG2 cells. The RealTime-Glo MT Cell Viability Assay is a nonlytic, homogeneous, bioluminescent method to measure cell viability in real time using a simple, plate-based method. The assay involves adding NanoLuc luciferase and a cell-permeant prosubstrate to cells in culture. Viable cells reduce the proprietary prosubstrate to generate a substrate for NanoLuc luciferase. This substrate diffuses from cells into the surrounding culture medium, where it is rapidly used by the NanoLuc Enzyme to produce a luminescent signal. The signal correlates with the number of viable cells, making the assay well suited for cytotoxicity studies.
Tox21 Assay Protocol Summary: The mixture of HepG2 cell suspension and reagents were dispensed at 600cells/6 ul/well in 1536-well tissue culture treated black solid bottom plates using a Multidrop dispenser. After the assay plates were incubated at a 37 C/5% CO2 incubator for 5 hours, 23 nL of compounds dissolved in DMSO, positive and negative controls was transferred to the assay plate by a pintool work station. The plates were incubated at 37 C for 40 hours. The luminescence intensity were measured at 0h, 8h, 16h, 24h, 32h and 40h time points using ViewLux plate reader during compound treatment.
Potency is the fitted concentration of half-maximal effect.

| SMILES | Potency |
| --- | --- |
| Cc1ccc(C(C)C)c(O)c1 | inactive |
| Cc1ccc2ncccc2c1 | inactive |
| CC1(C)NC(=O)NC1=O | inactive |
| CC1(C)OC[C@@H]2O[C@@]3(C(=O)O)OC(C)(C)O[C@H]3[C@@H]2O1 | inactive |
| CCCCCCCCCCCC(=O)OC | inactive |
| COC(=O)c1cccnc1 | inactive |
| C=CC(=O)OCCC(=O)O | inactive |
| CCCCCC(=O)O | inactive |
| CC(C)CC(C)O (stereo not given) | inactive |
| NC(=S)NNC(N)=S | inactive |
| Cc1ccc([N+](=O)[O-])cc1S(=O)(=O)O | inactive |
| CN1C(=O)CC[C@H]1c1cccnc1 | inactive |
| CCNc1cccc(C)c1 | inactive |
| COc1ccc([N+](=O)[O-])cc1N | inactive |
| CC(C)(C#N)c1cc(Cn2cncn2)cc(C(C)(C)C#N)c1 | inactive |
| OC1C(O)C(O)C(O)C(O)C1O (stereo not given) | inactive |
| CCCCCCCCCCCCCCCCO | inactive |
| Nc1ccc(Cl)c(N)c1 | inactive |
| CCO[Si](CCCN)(OCC)OCC | inactive |
| c1ccc(Oc2ccccc2)cc1 | inactive |

| SMILES | Potency |
| --- | --- |
| O=S(=O)(O)c1ccccc1 | inactive |
| CCOCC(=O)O | inactive |
| CCCOC(=O)c1ccccc1 | inactive |
| OCc1cccc(Oc2ccccc2)c1 | inactive |
| CC1(C)CC(N)CC(C)(CN)C1 (stereo not given) | inactive |
| CCCCCCCCCCO | inactive |
| Clc1ccccn1 | inactive |
| C=C(C)[C@H]1CC=C(C)C(=O)C1 | inactive |
| O=C(O)Cn1c(=O)n(Cc2ccc(Br)cc2F)c(=O)c2ccc(Cl)cc21 | 24.5 µM (active) |
| O=[N+]([O-])c1ccc2nc[nH]c2c1 | inactive |
| CN(C)c1ccc(Cc2ccc(N(C)C)cc2)cc1 | inactive |
| CN/C(=C\[N+](=O)[O-])NCCSCc1csc(CN(C)C)n1 | inactive |
| O=C(O)c1ccccc1C(=O)O | inactive |
| CCCCOC(=O)c1ccc(N)cc1 | inactive |
| CC(=O)CCC=C(C)C | inactive |
| CNC(=O)Oc1ccc2c(c1)[C@]1(C)CCN(C)[C@@H]1N2C | inactive |
| CC(C)OP(=O)(CP(=O)(OC(C)C)OC(C)C)OC(C)C | inactive |
| CCOC(=O)c1ccc(N)cc1 | inactive |
| CC(C)CC(=O)CC(C)CC(C)C (stereo not given) | inactive |
| c1ccc2c(c1)Cc1ccccc1-2 | inactive |
